Molecules are shown by their SMILES. Compounds without any hit were thinned out: in the full panel of roughly 79,000, 15% have a hit. Calls of active or inactive are those of the source. Cut-off read from the data, not from the text of the source: active = growth inhibition above about 70%; inactive = the rest. Where a SMILES comes first, the peptide text is derived from it. The star is where a group is joined. Fmoc = O=C(OCC1c2ccccc2-c2ccccc21)*; OBn = c1ccc(CO*)cc1; tBu = CC(C)(C)*

The first test is described as follows: NCI Yeast Anticancer Drug Screen. Data for the sgs1 mgt1 strain (AID 161).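 Note: 0% = growth of cultures given vehicle only.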 To be noted: S. cerevisiae sgs1 mgt1 strain, at 50.0 µM, stronger effect = higher value. Summed up:
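Read-out: growth inhibition vs vehicle controls. Cells: mutant yeast strain deficient in DNA damage repair.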
For the compound `COc1ccc(C2C(C)C(=O)C(C)C(c3ccc(OC)cc3)N2N=O)cc1` (stereo not given), the growth inhibition is 15.6% (inactive).

Consider `CCOC(=O)CCCCCC(C(=O)OCC)c1nc2ccccc2[nH]c1=O` (stereo not given), for which the growth inhibition was 10.9% (inactive).

As for `COc1cc2c(cc1O)C1Cc3cc(O)c(OC)cc3C(C2)N1C` (stereo not given), the growth inhibition is -30.2% (inactive).

In the case of `N#C/C(=C\c1ccccc1Br)C(=O)c1ccccc1`, the growth inhibition is -3.35% (inactive).

`OC1C2CC3C(C2)C13` (stereo not given): the growth inhibition is 2.25% (inactive).

Turning to `NC1=NS(=O)(=O)Nc2nc(-c3ccc([N+](=O)[O-])o3)[nH]c21`, the growth inhibition is 26.1% (inactive).

`CC(=O)OC1(C#N)CCCCC1`: the growth inhibition was -7.05% (inactive).

Regarding `Clc1cccc(C=NC23CC4CC(CC(C4)C2)C3)c1Cl`, the growth inhibition was -40.3% (inactive).

As for `NC(N)=Nc1nc2ccc(Cl)cc2[nH]1`, the growth inhibition was 22.8% (inactive).

As to `O=C1c2cc(Cl)ccc2NC(O)c2cccn21` (stereo not given), the growth inhibition was -4.3% (inactive).

For `CCCCCCCCCCCCCCCC(=O)OCC1OC(OC(=O)CCCCCCCCCCCCCCC)C(OC(=O)CCCCCCCCCCCCCCC)C(OC(=O)CCCCCCCCCCCCCCC)C1OC(=O)CCCCCCCCCCCCCCC` (stereo not given), the growth inhibition was -19.9% (inactive).

Regarding `CN(C)C(=S)/N=c1\ss/c(=N\C(=S)N(C)C)n1-c1ccc2c(c1)OCO2`, the growth inhibition is -3.45% (inactive).

Consider `O=C1C=C(Nc2ccc(Cl)cc2C(=O)c2ccccc2)c2ccccc2C1=O`, for which the growth inhibition was -6.9% (inactive).

As for `CC[n+]1c(/C=C\N(C(C)=O)c2ccccc2)oc2ccccc21`, the growth inhibition was -9.3% (inactive).

Turning to `CCN(CC)C(=O)CS(=O)(=O)c1ccc(N)cc1`, the growth inhibition was 2% (inactive).

For `CCC1(COC(NC(=O)c2ccccc2)(C(F)(F)F)C(F)(F)F)COC1`, the growth inhibition is -32.2% (inactive).

For the compound `NC(=O)CCC(NS(=O)(=O)c1ccc(NC(=O)c2ccccc2)cc1)C(=O)O` (stereo not given), the growth inhibition was -22.9% (inactive).

For the compound `COc1ccc(NC(=O)C2C(=O)N(c3ccc(OC)cc3)C(=O)/C2=N\N)cc1` (stereo not given), the growth inhibition is -2.9% (inactive).

In the case of `CC(C)NC(=O)c1ccc(CBr)cc1`, the growth inhibition is -10.1% (inactive).

As for `O=C1CCC(=O)N1c1ccc([I+]c2ccc(N3C(=O)CCC3=O)cc2)cc1`, the growth inhibition is 12.7% (inactive).

As for `CC1(C)OC2COC(CN(N=O)C(N)=O)C2O1` (stereo not given), the growth inhibition was -8.15% (inactive).

In the case of `N#CCCN(C1=NN(C(=O)CC(=O)Nc2cccc(Cl)c2)C(c2ccccc2)C1)c1ccccc1Cl` (stereo not given), the growth inhibition is -16.1% (inactive).

Turning to `CC(c1ccccc1)C(C)(C#N)c1ccccc1` (stereo not given), the growth inhibition was 15.8% (inactive).

In the case of `CCOc1cc2c(cc1O)CC[C@@H]1[C@@H]2CC[C@]2(C)C(N)CC[C@@H]12` (stereo not given in full), the growth inhibition was -18.2% (inactive).

Take `CCCCCCC(C(=O)OCC)(C(=O)OCC)c1ccccc1`: the growth inhibition was 1.15% (inactive).

Regarding `O=S(=O)(c1ccc(I)cc1)c1ccc(I)cc1`, the growth inhibition is -9.15% (inactive).

Regarding `c1ccc(Cc2[nH]nc(-c3n[nH]c(Cc4ccccc4)c3-c3ccccc3)c2-c2ccccc2)cc1`, the growth inhibition was -9.65% (inactive).

With `FC1C2=C(SC1(F)F)C1CCC2C1` (stereo not given), the growth inhibition was 28.1% (inactive).

On to `CCCCCCP(=O)(CCCC)CCCC`, for which the growth inhibition was 41.2% (inactive).

Turning to `CNC(=O)Nc1[nH]c(=O)ncc1Cl`, the growth inhibition is 8.95% (inactive).

As for `Cc1cc(=O)c2c3c(ccc2[nH]1)Oc1ccccc1O3`, the growth inhibition is 5.2% (inactive).

`COC(=O)c1cc(C(C)O)nc2ccccc12` (stereo not given): the growth inhibition is 6.25% (inactive).

Take `CC(OC(C)(C)C)C(NC(=O)OCC1c2ccccc2-c2ccccc21)C(=O)NC(Cc1ccccc1)C(=O)OCc1ccccc1` (stereo not given) (Fmoc-Thr(tBu)-Phe-OBn; configuration not given here): the growth inhibition is -4.5% (inactive).

Consider `CCOC(=O)c1cnc(=S)n(CCC(C)C)c1N`, for which the growth inhibition is 12.7% (inactive).

Consider `CC(=O)Nc1ccc(N=Nc2c(C)nn(C(=N)N)c2C)cc1`, for which the growth inhibition was 0.45% (inactive).

With `O=C1NC(c2ccco2)N2C(=O)NC(c3ccco3)N12` (stereo not given), the growth inhibition was 24.5% (inactive).

On to `COc1cc(-c2c3c(cc4c2OCO4)CC(O)C(C(=O)O)C3)cc(OC)c1OC` (stereo not given), for which the growth inhibition was 0.4% (inactive).

For the compound `OC(CBr)(c1ccccc1)c1ccccc1`, the growth inhibition was 19.9% (inactive).

Consider `CC(C)C1N=C(N)N=C(N)N1c1ccc(Cl)c(Cl)c1` (stereo not given), for which the growth inhibition was 8% (inactive).

On to `CC(=O)/C(=C\I)c1ccccc1`, for which the growth inhibition is 85.4% (active).

A further test is described as follows: NCI Yeast Anticancer Drug Screen. Data for the cln2 rad14 strain (AID 165).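 Note: 0% = growth equal to vehicle treated cultures.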 To be noted: S. cerevisiae cln2 rad14 strain, at 50.0 µM, stronger effect = higher value. In a few lines:
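The screen exposed genetically defined yeast (cln2 rad14) to test compounds and scored growth inhibition relative to vehicle-treated controls.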
`COc1ccc(C2C(C)C(=O)C(C)C(c3ccc(OC)cc3)N2N=O)cc1` (stereo not given): the growth inhibition is -1.2% (inactive).

Consider `CCOC(=O)CCCCCC(C(=O)OCC)c1nc2ccccc2[nH]c1=O` (stereo not given), for which the growth inhibition was -5.1% (inactive).

Consider `COc1cc2c(cc1O)C1Cc3cc(O)c(OC)cc3C(C2)N1C` (stereo not given), for which the growth inhibition was 3.1% (inactive).

For `N#C/C(=C\c1ccccc1Br)C(=O)c1ccccc1`, the growth inhibition was 11.4% (inactive).

Take `OC1C2CC3C(C2)C13` (stereo not given): the growth inhibition was 4.8% (inactive).

Turning to `NC1=NS(=O)(=O)Nc2nc(-c3ccc([N+](=O)[O-])o3)[nH]c21`, the growth inhibition is 23.2% (inactive).

Take `CC(=O)OC1(C#N)CCCCC1`: the growth inhibition was 23.1% (inactive).

Take `Clc1cccc(C=NC23CC4CC(CC(C4)C2)C3)c1Cl`: the growth inhibition was -6% (inactive).

Regarding `NC(N)=Nc1nc2ccc(Cl)cc2[nH]1`, the growth inhibition is -4.3% (inactive).

Take `O=C1c2cc(Cl)ccc2NC(O)c2cccn21` (stereo not given): the growth inhibition is -20.9% (inactive).

On to `CCCCCCCCCCCCCCCC(=O)OCC1OC(OC(=O)CCCCCCCCCCCCCCC)C(OC(=O)CCCCCCCCCCCCCCC)C(OC(=O)CCCCCCCCCCCCCCC)C1OC(=O)CCCCCCCCCCCCCCC` (stereo not given), for which the growth inhibition was -7.05% (inactive).

In the case of `CN(C)C(=S)/N=c1\ss/c(=N\C(=S)N(C)C)n1-c1ccc2c(c1)OCO2`, the growth inhibition is -1.45% (inactive).

`O=C1C=C(Nc2ccc(Cl)cc2C(=O)c2ccccc2)c2ccccc2C1=O`: the growth inhibition was 22.2% (inactive).

In the case of `CC[n+]1c(/C=C\N(C(C)=O)c2ccccc2)oc2ccccc21`, the growth inhibition is -0.7% (inactive).

Turning to `CCN(CC)C(=O)CS(=O)(=O)c1ccc(N)cc1`, the growth inhibition was 23.9% (inactive).

Consider `CCC1(COC(NC(=O)c2ccccc2)(C(F)(F)F)C(F)(F)F)COC1`, for which the growth inhibition is 14.1% (inactive).

Turning to `NC(=O)CCC(NS(=O)(=O)c1ccc(NC(=O)c2ccccc2)cc1)C(=O)O` (stereo not given), the growth inhibition is 19.6% (inactive).

For the compound `COc1ccc(NC(=O)C2C(=O)N(c3ccc(OC)cc3)C(=O)/C2=N\N)cc1` (stereo not given), the growth inhibition was -57.6% (inactive).

As for `CC(C)NC(=O)c1ccc(CBr)cc1`, the growth inhibition was 9.8% (inactive).

`O=C1CCC(=O)N1c1ccc([I+]c2ccc(N3C(=O)CCC3=O)cc2)cc1`: the growth inhibition is 15.1% (inactive).

For `CC1(C)OC2COC(CN(N=O)C(N)=O)C2O1` (stereo not given), the growth inhibition is -75% (inactive).

Turning to `N#CCCN(C1=NN(C(=O)CC(=O)Nc2cccc(Cl)c2)C(c2ccccc2)C1)c1ccccc1Cl` (stereo not given), the growth inhibition is 11.5% (inactive).

For `CC(c1ccccc1)C(C)(C#N)c1ccccc1` (stereo not given), the growth inhibition is 33.5% (inactive).

`CCOc1cc2c(cc1O)CC[C@@H]1[C@@H]2CC[C@]2(C)C(N)CC[C@@H]12` (stereo not given in full): the growth inhibition was -33.1% (inactive).

In the case of `CCCCCCC(C(=O)OCC)(C(=O)OCC)c1ccccc1`, the growth inhibition was -31.1% (inactive).

As for `O=S(=O)(c1ccc(I)cc1)c1ccc(I)cc1`, the growth inhibition is 5.2% (inactive).

Consider `c1ccc(Cc2[nH]nc(-c3n[nH]c(Cc4ccccc4)c3-c3ccccc3)c2-c2ccccc2)cc1`, for which the growth inhibition is -8.35% (inactive).

In the case of `FC1C2=C(SC1(F)F)C1CCC2C1` (stereo not given), the growth inhibition was 17.9% (inactive).

As to `CCCCCCP(=O)(CCCC)CCCC`, the growth inhibition was -20.9% (inactive).

With `CNC(=O)Nc1[nH]c(=O)ncc1Cl`, the growth inhibition was -5.1% (inactive).

Regarding `Cc1cc(=O)c2c3c(ccc2[nH]1)Oc1ccccc1O3`, the growth inhibition is 8.45% (inactive).

In the case of `COC(=O)c1cc(C(C)O)nc2ccccc12` (stereo not given), the growth inhibition is 0.65% (inactive).

Turning to `CC(OC(C)(C)C)C(NC(=O)OCC1c2ccccc2-c2ccccc21)C(=O)NC(Cc1ccccc1)C(=O)OCc1ccccc1` (stereo not given) (Fmoc-Thr(tBu)-Phe-OBn; configuration not given here), the growth inhibition was -15.7% (inactive).

On to `CCOC(=O)c1cnc(=S)n(CCC(C)C)c1N`, for which the growth inhibition is -40.5% (inactive).

`CC(=O)Nc1ccc(N=Nc2c(C)nn(C(=N)N)c2C)cc1`: the growth inhibition is 0.6% (inactive).

Take `O=C1NC(c2ccco2)N2C(=O)NC(c3ccco3)N12` (stereo not given): the growth inhibition is 12.6% (inactive).

Regarding `COc1cc(-c2c3c(cc4c2OCO4)CC(O)C(C(=O)O)C3)cc(OC)c1OC` (stereo not given), the growth inhibition was 15.1% (inactive).

In the case of `OC(CBr)(c1ccccc1)c1ccccc1`, the growth inhibition was 31.3% (inactive).

For the compound `CC(C)C1N=C(N)N=C(N)N1c1ccc(Cl)c(Cl)c1` (stereo not given), the growth inhibition is -16.9% (inactive).

As to `CC(=O)/C(=C\I)c1ccccc1`, the growth inhibition is 89.9% (active).

The record behind these values is PubChem BioAssay (NCI).
